Experimental data as given in PubChem BioAssay (Tox21).
Records with an inconclusive call do not appear. Active and inactive are the calls of the source. Unless noted, calls come from the whole dose curve.

Legend:
[1] = Nuclear factor erythroid 2-related factor 2/antioxidant responsive element (Nrf2/ARE) small molecule agonists: qHTS cell viability counter screen in human keratinocytes (AID 1919968; active = well fitted curve in the direction sought with a large enough effect in the repeat runs; an effect the other way counts as inactive or inconclusive; note: nearly all actives have a fitted effect of over 55% in size; note: potency is the fitted concentration of half-maximal effect)
In short: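 Fluorescence read-out from CellTiter-Fluor after 1 h at 37 C. Wells held HaCaT-derived ARE-luciferase reporter cells (1,500/well) treated 23 h with DMSO-dissolved compounds. Run in the same wells as the luciferase agonist read.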

[2] = biological target: Gonadotropin-releasing hormone receptor (Homo sapiens) (UniProt P30968); test: Human gonadotropin-releasing hormone receptor (GnRHR) small molecule agonists, calcium flux assay in GnRHR-HEK293 cells (AID 1920063); note: nearly all actives have a fitted effect of over 35% in size
Sequence of Gonadotropin-releasing hormone receptor (Homo sapiens) (P30968 whole entry, looked up): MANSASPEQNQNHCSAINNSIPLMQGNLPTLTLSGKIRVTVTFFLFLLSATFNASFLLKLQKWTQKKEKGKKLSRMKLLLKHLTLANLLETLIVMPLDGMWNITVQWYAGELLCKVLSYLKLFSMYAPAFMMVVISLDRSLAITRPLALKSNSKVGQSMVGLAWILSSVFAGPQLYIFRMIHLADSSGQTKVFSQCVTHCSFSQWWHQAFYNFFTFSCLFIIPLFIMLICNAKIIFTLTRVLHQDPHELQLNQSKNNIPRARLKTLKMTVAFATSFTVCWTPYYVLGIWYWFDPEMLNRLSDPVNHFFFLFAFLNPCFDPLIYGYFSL
In short: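 Calcium-dye fluorescence, Ex/Em=480/540, recorded every 1 sec over 3 min after compound addition to GnRHR-HEK293 cells. Cells had been seeded 18 hours earlier and dye-loaded for 1 hour at 37 C. Fifteen concentrations, triplicates.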

[3] = biological target: KiSS-1 receptor (Homo sapiens) (UniProt Q969F8); test: Human kisspeptin (KISS1R) small molecule agonists, calcium flux assay in KISS1R-HEK293 cells (AID 1920064; active = well fitted curve in the direction sought with a large enough effect in the repeat runs; an effect the other way counts as inactive or inconclusive)
Sequence of KiSS-1 receptor (Homo sapiens) (Q969F8 whole entry, looked up): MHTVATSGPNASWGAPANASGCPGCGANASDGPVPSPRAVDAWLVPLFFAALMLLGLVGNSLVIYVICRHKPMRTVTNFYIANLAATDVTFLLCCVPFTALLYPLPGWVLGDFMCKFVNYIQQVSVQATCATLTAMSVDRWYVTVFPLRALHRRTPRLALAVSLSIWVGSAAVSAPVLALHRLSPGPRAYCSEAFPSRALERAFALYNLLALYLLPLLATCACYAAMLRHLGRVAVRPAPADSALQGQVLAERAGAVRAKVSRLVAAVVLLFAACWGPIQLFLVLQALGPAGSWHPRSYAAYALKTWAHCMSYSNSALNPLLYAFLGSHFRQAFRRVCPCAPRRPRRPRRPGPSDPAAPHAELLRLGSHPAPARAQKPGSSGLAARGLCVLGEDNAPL
In short: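 Calcium flux read-out: kinetic fluorescence at Ex/Em=480/540, 1 s intervals over 3 min, after pin-tool compound addition to dye-loaded KISS1R-HEK293 cells. Fifteen concentrations, triplicates.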

[4] = G protein-coupled receptor (GPCR) small molecule agonists, calcium flux assay: HEK293 wild type cell line counter screen (AID 1920065)
In short: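 Agonist mode; 18 h seeding at 37 C, 1 h dye load at 37 C; compounds pinned from DMSO, ATP as positive control; kinetic fluorescence 480/540 nm, 3 min, 1 s reads; 15 concentrations, triplicate.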

[5] = p53 small molecule agonists, cell-based qHTS assay with human liver microsomes (AID 1963577);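 note: p53 response element beta-lactamase reporter cells with liver microsomes plus NADPH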
In short: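 Steps: plate p53RE-bla cells, incubate 5 h at 37 C; add compound in DMSO; add microsomes (0.5 mg/mL final) and NADPH (0.5 mg/mL final); incubate 16 h at 37 C; add LiveBLAzer, 2 h RT; read fluorescence.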

[6] = p53 small molecule agonists, cell-based qHTS assay with rat liver microsomes (AID 1963578)
In short: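 Metabolic activation is supplied by rat liver microsomes with NADPH (each 0.5 mg/mL final). p53RE-bla cells incubate with compound 16 h at 37 C; reporter activity is measured by LiveBLAzer fluorescence.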

[7] = p53 small molecule agonists, cell-based qHTS assay with human liver microsomes: qHTS cell viability counter screen (AID 1963579); note: nearly all actives have a fitted effect of over 45% in size
In short: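 After the 460/530 nm beta-lactamase read, CellTiter-Glo was added to the same wells and luminescence measured after 30 min at room temperature, giving viability of p53RE-bla cells treated 16 h with compounds plus microsomes and NADPH.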

[8] = p53 small molecule agonists, cell-based qHTS assay with rat liver microsomes: qHTS cell viability counter screen (AID 1963580); note: nearly all actives have a fitted effect of over 45% in size
In short: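 Counter screen for cytotoxicity under metabolic activation: rat liver microsomes and NADPH, 0.5 mg/mL final each, added with compounds to p53RE-bla HCT-116 cells; 16 h at 37 C, then ATP luminescence read.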

[9] = p53 small molecule agonists, cell-based qHTS assay (AID 1963582; active = well fitted activation curve with a large enough effect in the signal ratio in the repeat runs, not every such curve was filed as active; the % refers to the signal ratio)
In short: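 Fluorescence intensity read-out of a beta-lactamase reporter under a p53 response element. Cells were exposed to DMSO-dissolved compounds for 16 h at 37 C, then developed with FRET substrate for 2 h at RT.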

[10] = biological target: 5-hydroxytryptamine receptor 2A (Homo sapiens) (UniProt P28223); test: 5-hydroxytryptamine receptor 2A (HTR2A) small molecule antagonists, cell-based qHTS assay (AID 1963586); note: nearly all actives have a fitted effect of over 45% in size; note: potency is the fitted concentration of half-maximal effect
Sequence of 5-hydroxytryptamine receptor 2A (Homo sapiens) (P28223 whole entry, looked up): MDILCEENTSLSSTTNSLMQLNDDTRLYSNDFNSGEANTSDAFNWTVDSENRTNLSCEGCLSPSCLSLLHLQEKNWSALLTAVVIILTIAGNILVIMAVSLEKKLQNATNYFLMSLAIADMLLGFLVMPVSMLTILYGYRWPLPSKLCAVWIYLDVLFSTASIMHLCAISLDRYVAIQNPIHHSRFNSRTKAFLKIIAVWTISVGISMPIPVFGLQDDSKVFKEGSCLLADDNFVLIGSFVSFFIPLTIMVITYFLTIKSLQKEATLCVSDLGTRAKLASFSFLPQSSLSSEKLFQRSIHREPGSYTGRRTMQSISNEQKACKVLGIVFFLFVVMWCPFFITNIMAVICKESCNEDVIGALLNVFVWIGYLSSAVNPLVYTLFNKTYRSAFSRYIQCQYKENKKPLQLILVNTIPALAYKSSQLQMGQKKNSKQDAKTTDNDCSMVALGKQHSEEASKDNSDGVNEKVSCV
In short: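 CHO cells stably expressing human HTR2A were plated for 18 h at 37 C, then loaded with calcium dye for 1 h. Compounds were preincubated 5 min at room temperature before DOI (4 nM solution) was added. Kinetic fluorescence was read for 3 min.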

[11] = biological target: 5-hydroxytryptamine receptor 2A (Homo sapiens) (UniProt P28223); test: 5-hydroxytryptamine receptor 2A (HTR2A) small molecule agonists, cell-based qHTS assay (AID 1963587); note: nearly all actives have a fitted effect of over 30% in size
In short: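 HTR2A-CHO cells, plated 18 h at 37 C/5% CO2, dye-loaded 1 h at 37 C; compounds in DMSO added by pin tool (agonist mode). Intracellular calcium flux read as kinetic fluorescence on FDSS over 2 min at 1 s intervals.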

[12] = biological target: Muscarinic acetylcholine receptor M1 (Homo sapiens) (UniProt P11229); test: Cholinergic receptor muscarinic 1 (CHRM1) small molecule antagonists, cell-based qHTS assay (AID 1963588); note: nearly all actives have a fitted effect of over 40% in size; note: potency is the fitted concentration of half-maximal effect
Sequence of Muscarinic acetylcholine receptor M1 (Homo sapiens) (P11229 whole entry, looked up): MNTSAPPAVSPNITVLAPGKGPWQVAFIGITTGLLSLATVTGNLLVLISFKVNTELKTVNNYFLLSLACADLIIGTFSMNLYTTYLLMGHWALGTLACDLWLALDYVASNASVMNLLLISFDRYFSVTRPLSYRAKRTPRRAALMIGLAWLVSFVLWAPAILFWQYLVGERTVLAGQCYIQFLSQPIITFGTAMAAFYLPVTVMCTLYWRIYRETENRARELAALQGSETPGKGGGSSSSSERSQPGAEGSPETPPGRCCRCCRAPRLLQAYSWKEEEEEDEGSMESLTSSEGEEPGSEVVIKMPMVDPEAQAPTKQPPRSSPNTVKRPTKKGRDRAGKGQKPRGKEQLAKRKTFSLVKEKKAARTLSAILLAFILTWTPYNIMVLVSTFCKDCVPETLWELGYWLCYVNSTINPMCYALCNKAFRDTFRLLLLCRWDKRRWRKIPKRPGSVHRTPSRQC
In short: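 Compounds were tested at 15 concentrations in three independent runs. Dye-loaded CHRM1-CHO cells were exposed 5 min at room temperature before stimulation by acetylcholine added at 50nM. Intracellular calcium was read kinetically on FDSS for 3 min.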

[13] = cAMP Responsive Elements (CRE) small molecule agonists, cell-based qHTS assay (AID 1963590)
In short: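 Beta-lactamase reporter readout: LiveBLAzer B/G FRET substrate, 2 h at room temperature, added after 3 h compound treatment of CRE-bla HEK 293T cells at 37 C/5% CO2.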

[14] = cAMP Responsive Elements (CRE) small molecule antagonists, cell-based qHTS assay (AID 1963591; active = well fitted inhibition curve with a large enough effect in the signal ratio in the repeat runs, not every such curve was filed as active; the % refers to the signal ratio)
In short: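 HEK293T CRE-bla; 18 h preincubation; compound pin-transfer; NKH477 0.25 uM final, 3 h, 37 C; LiveBLAzer FRET substrate 2 h RT.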

[15] = biological target: Beta-2 adrenergic receptor (Homo sapiens) (UniProt P07550); test: Adrenergic beta2 receptor (ADRB2) small molecule agonists, cell-based qHTS assay (AID 1963593);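 note: CHO cells stably overexpressing human ADRB2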
Sequence of Beta-2 adrenergic receptor (Homo sapiens) (P07550 whole entry, looked up): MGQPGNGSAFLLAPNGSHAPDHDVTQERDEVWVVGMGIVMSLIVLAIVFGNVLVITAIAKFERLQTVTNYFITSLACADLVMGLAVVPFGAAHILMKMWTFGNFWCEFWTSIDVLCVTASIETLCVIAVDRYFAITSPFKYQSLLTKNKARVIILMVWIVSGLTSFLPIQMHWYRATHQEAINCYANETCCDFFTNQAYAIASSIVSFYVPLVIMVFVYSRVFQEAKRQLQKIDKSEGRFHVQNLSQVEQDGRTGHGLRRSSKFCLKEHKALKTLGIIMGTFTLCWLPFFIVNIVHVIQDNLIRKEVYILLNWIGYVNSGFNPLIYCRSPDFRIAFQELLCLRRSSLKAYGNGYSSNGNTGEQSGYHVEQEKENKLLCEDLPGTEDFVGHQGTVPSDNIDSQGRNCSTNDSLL
In short: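 CHO cells stably over-expressing ADRB2 were plated overnight at 37C, then dosed with compounds plus a stimulation mix containing 100uM IBMX and 25uM Ro-20-1724 for 0.5hr at room temperature. cAMP was measured by HTRF competition, 1hr.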

[16] = biological target: D(2) dopamine receptor (Homo sapiens) (UniProt P14416); test: Dopamine D2 receptor (DRD2) small molecule antagonists, cell-based qHTS assay (AID 1963595; active = well fitted inhibition curve with a large enough effect in the signal ratio in the repeat runs, with a control signal flat; the % refers to the signal ratio; note: potency is the fitted concentration of half-maximal effect)
Sequence of D(2) dopamine receptor (Homo sapiens) (P14416 whole entry, looked up): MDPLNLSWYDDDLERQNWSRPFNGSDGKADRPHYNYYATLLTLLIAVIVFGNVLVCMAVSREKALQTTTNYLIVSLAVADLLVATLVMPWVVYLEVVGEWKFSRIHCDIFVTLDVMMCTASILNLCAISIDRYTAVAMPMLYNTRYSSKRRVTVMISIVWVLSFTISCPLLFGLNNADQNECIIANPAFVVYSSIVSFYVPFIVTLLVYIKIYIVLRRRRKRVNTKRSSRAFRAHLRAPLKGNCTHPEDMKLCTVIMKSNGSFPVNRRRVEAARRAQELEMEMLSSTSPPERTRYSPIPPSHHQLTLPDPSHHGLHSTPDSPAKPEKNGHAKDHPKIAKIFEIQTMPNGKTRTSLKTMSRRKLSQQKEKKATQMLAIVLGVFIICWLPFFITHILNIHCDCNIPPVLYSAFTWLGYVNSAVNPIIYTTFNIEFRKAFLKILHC
In short: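 HTRF cAMP read-out at 665 and 620 nm emission (340 nm excitation). Antagonist mode: compounds were tested against 12 nM quinpirole in DRD2-HEK293 cells, with 200 nM NKH477 raising cAMP and 0.1 mM Ro20-1724 blocking its breakdown.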

[17] = p53 small molecule agonists, cell-based qHTS assay: qHTS cell viability counter screen (AID 1963581); note: nearly all actives have a fitted effect of over 45% in size
In short: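 Cytotoxicity read-out: ATP-based luminescence (CellTiter-Glo, 30 min RT) measured in the same wells as the p53 reporter assay, HCT-116 p53RE-bla cells, 16 h compound exposure at 37 C.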

[18] = biological target: Muscarinic acetylcholine receptor M1 (Homo sapiens) (UniProt P11229); test: Cholinergic receptor muscarinic 1 (CHRM1) small molecule agonists, cell-based qHTS assay (AID 1963589); note: nearly all actives have a fitted effect of over 35% in size
In short: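 Calcium flux read-out: kinetic fluorescence at 1 sec intervals after pin-tool compound addition to dye-loaded CHRM1-CHO cells (human M1). Agonist mode; 15 concentrations tested in triplicate independent runs.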

[19] = biological target: D(2) dopamine receptor (Homo sapiens) (UniProt P14416); test: Dopamine D2 receptor (DRD2) small molecule agonists, cell-based qHTS assay (AID 1963594); note: nearly all actives have a fitted effect of over 35% in size
In short: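 HEK293 cells stably expressing DRD2 were cultured 24 h at 37 C, then given Ro20-1724 (0.1 mM final) and compounds for 10 min at room temperature. NKH477 (200nM) was then added for 30 min. cAMP was read by HTRF.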

[20] = biological target: Beta-2 adrenergic receptor (Homo sapiens) (UniProt P07550); test: Adrenergic beta2 receptor (ADRB2) small molecule antagonists, cell-based qHTS assay (AID 1963592); note: series mostly up to about 92 µM; nearly all actives have a fitted effect of over 50% in size
In short: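 Assay format: CHO-ADRB2 cells, 18-20hr seeding at 37C/5% CO2, then compound plus 1nM isoproterenol agonist mix for 0.5hr RT. Homogeneous time-resolved fluorescence cAMP detection after 1hr, expressed as 665/615 nm ratio.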
% is set by controls: 0 for no effect and ±100 for the full control effect.

CN1CCN(N)CC1
inactive: Potency [1] | Potency [2] | outcome [3] | outcome [4] | Potency [5] | Potency [6] | Potency [7] | Potency [8] | Potency [9] | Potency [10] | Potency [11] | Potency [12] | Potency [13] | Potency [14] | Potency [15] | Potency [16]

CCCCCCCCCCCCCCCCOS(=O)(=O)O
inactive: Potency [1] | Potency [2] | outcome [3] | outcome [4] | Potency [5] | Potency [6] | Potency [7] | Potency [8] | Potency [17] | Potency [9] | Potency [12] | Potency [18] | Potency [13] | Potency [19] | Potency [16]

N#Cc1ccc(C/C(=N/NC(=O)Nc2ccc(OC(F)(F)F)cc2)c2cccc(C(F)(F)F)c2)cc1
inactive: Potency [1] | Potency [2] | outcome [3] | outcome [4] | Potency [5] | Potency [6] | Potency [7] | Potency [8] | Potency [17] | Potency [10] | Potency [11] | Potency [12] | Potency [18] | Potency [20] | Potency [19] | Potency [16]

CC(=O)N/N=C/c1ccc([N+](=O)[O-])o1
inactive: Potency [1] | Potency [2] | outcome [3] | outcome [4] | Potency [5] | Potency [6] | Potency [7] | Potency [8] | Potency [17] | Potency [11] | Potency [18] | Potency [13] | Potency [19] | Potency [16]
active: Potency [12] 0.0326 µM

COCCC(=O)OC
inactive: Potency [1] | Potency [2] | outcome [3] | outcome [4] | Potency [5] | Potency [6] | Potency [7] | Potency [17] | Potency [9] | Potency [10] | Potency [11] | Potency [12] | Potency [18] | Potency [13] | Potency [14] | Potency [20] | Potency [19] | Potency [16]

CN1CCN(CCCN2c3ccccc3Sc3ccc(C(F)(F)F)cc32)CC1
inactive: Potency [2] | outcome [3] | outcome [4] | Potency [5] | Potency [6] | Potency [7] | Potency [8] | Potency [20] | Potency [15] | Potency [19]
active: Potency [1] 29.8 µM | Potency [16] 0.0298 µM

Nc1c2c(nc3c1CCC3)CCCC2
inactive: Potency [1] | Potency [2] | outcome [3] | outcome [4] | Potency [5] | Potency [6] | Potency [7] | Potency [8] | Potency [17] | Potency [9] | Potency [11] | Potency [12] | Potency [18] | Potency [13] | Potency [14] | Potency [15] | Potency [19] | Potency [16]

[O]=[Bi]
inactive: activity change, negative = cytotoxicity [1] 4.16% [at 8.39 µM] | activity change [2] 0.29% [at 5.22 µM, stronger effect = higher value] | activation [3] 0.437% [at 6.97 µM] | activation [4] 0.259% [at 5.23 µM] | activation [5] -14.4% [at 5.99 µM] | activation [6] 0.191% [at 5.99 µM] | activity change, negative = cytotoxicity [7] -5.49% [at 5.99 µM] | activity change, negative = cytotoxicity [17] 5.64% [at 5.99 µM] | activation [9] 6.59% [at 5.99 µM] | activity, negative = inhibition [10] 2.38% [at 5.62 µM] | activation [11] 0.438% [at 7.02 µM] | activity, negative = inhibition [12] 3.36% [at 5.58 µM] | activation [18] 0.394% [at 6.97 µM] | activation [13] -0.129% [at 8.39 µM] | activity change, negative = inhibition [14] -10.4% [at 8.39 µM] | activity change, negative = inhibition [20] 6.45% [at 8.39 µM] | activation [15] 3.98% [at 8.39 µM] | activation [19] 0.151% [at 8.39 µM] | activity change, negative = inhibition [16] -14.1% [at 8.38 µM]

CCN1CCC[C@H]1CNC(=O)c1cc(S(N)(=O)=O)ccc1OC
inactive: Potency [1] | Potency [2] | outcome [3] | outcome [4] | Potency [5] | Potency [6] | Potency [7] | Potency [8] | Potency [17] | Potency [9] | Potency [13] | Potency [14] | Potency [20] | Potency [15]

O=C(CCN1CCN2CCCC2C1)N1c2ccccc2Sc2ccc(Cl)cc21 (centres undefined)
active: Potency [10] 8.94 µM
inactive: activity change, negative = cytotoxicity [1] -13.5% [at 19 µM] | activity change [2] 0.23% [at 11.8 µM, stronger effect = higher value] | activation [3] -1.39% [at 15.8 µM] | activation [4] 0.367% [at 11.8 µM] | activation [5] -1.04% [at 13.5 µM] | activation [6] 1.06% [at 13.6 µM] | activity change, negative = cytotoxicity [7] -1.69% [at 13.5 µM] | activity change, negative = cytotoxicity [17] -8.91% [at 13.5 µM] | activation [9] -0.768% [at 13.5 µM] | activation [11] -9.57% [at 15.9 µM] | activation [18] 0.0294% [at 15.8 µM] | activation [13] 0.0795% [at 19 µM] | activity change, negative = inhibition [14] -4.08% [at 18.9 µM] | activity change, negative = inhibition [20] 0.603% [at 19 µM] | activation [19] -31% [at 19 µM] | activity change, negative = inhibition [16] -8.25% [at 18.9 µM]

C=Cc1ccccc1C=C
inactive: Potency [1] | Potency [2] | outcome [3] | outcome [4] | Potency [5] | Potency [6] | Potency [7] | Potency [8] | Potency [9] | Potency [10] | Potency [11] | Potency [12] | Potency [18] | Potency [13] | Potency [14] | Potency [20] | Potency [19] | Potency [16]

CC[C@@H](N)CO
inactive: Potency [1] | Potency [2] | outcome [3] | outcome [4] | Potency [5] | Potency [6] | Potency [7] | Potency [8] | Potency [17] | Potency [9] | Potency [11] | Potency [12] | Potency [18] | Potency [13] | Potency [14] | Potency [20] | Potency [19] | Potency [16]

C(=C/c1ccccc1)/c1ccccc1
inactive: Potency [1] | Potency [2] | outcome [3] | outcome [4] | Potency [5] | Potency [6] | Potency [7] | Potency [8] | Potency [17] | Potency [9] | Potency [12] | Potency [18] | Potency [13] | Potency [14] | Potency [20] | Potency [15] | Potency [19] | Potency [16]
